Shown are actives, neighbours in structure and some others; about 1.3% of the full set was active somewhere.
BRCA1 expr act = BRCA1 expression activation. Potency, µM (top dose mostly 46.1 µM), usual class: activators. MCF7-BRCA1-FFLuc reporter, luminescence, 48 h; response scale: scaled: vehicle 0%, 10 µM genistein 100%. 380,000 tested, 1.1% active. AID 624202; note: nearly all actives have a fitted effect of over 80% in size
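Activators of BRCA1 expression were detected as increased firefly luciferase luminescence in engineered MCF7 cells after 48 h compound incubation. Signals were scaled to genistein 10 microM as full activation.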
RGS4 inhibitor = blocks human RGS4-accelerated GTP hydrolysis; Transcreener GDP fluorescence polarization, RGS4-accelerated GTP hydrolysis; Potency, µM (series often up to 114 µM), most hits filed as inhibitors; 390,000 tested, 0.039% active; AID 504845; note: nearly all actives have a fitted effect of over 75% in size
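MLSMR compounds (23 nl, pin-transferred) preincubated 10 min at room temperature with a 500nM (2x) first reagent, then RGS4 at 900nM (2x) plus Transcreener GDP mix added; fluorescence polarization (620/688 nm) read before and after 90 min at 30 °C.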
EPAC2 agonist = activates human EPAC2 exchange factor; EPAC2 activation, biochemical qHTS; response scale: 100% = 6.5 mM cAMP response; Q8WZA2; 360,000 tested, 0.079% active; Potency, µM (titrated, usually from 154 µM), usual class: activators; AID 720711; note: nearly all actives have a fitted effect of over 50% in size
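Nucleotide exchange monitored as fluorescence drop when BODIPY-GDP leaves Rap1B. Reaction: 100 nM EPAC2, 250 nM RAP1B-BODIPY-GDP, 50 uM GDP, room temperature, kinetic read over 30 min. Activity expressed relative to 6.5 mM cAMP.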
EPAC2 antag = blocks human EPAC2 exchange factor. EPAC2 GEF exchange of Rap1B-BODIPY-GDP, fluorescence. 360,000 tested, 0.18% active. Potency, µM (highest dose often 114 µM), most hits filed as inhibitors. Q8WZA2; note: nearly all actives have a fitted effect of over 45% in size
EPAC1 ag = agonists of human EPAC1 | O95398 | EPAC1 agonist qHTS, biochemical assay; response scale: 100% = response to 6.5 mM cAMP | Potency, µM (top dose mostly 154 µM), most hits filed as activators | 360,000 tested, 0.073% active; note: nearly all actives have a fitted effect of over 60% in size
Target sequence (O95398 whole entry, looked up): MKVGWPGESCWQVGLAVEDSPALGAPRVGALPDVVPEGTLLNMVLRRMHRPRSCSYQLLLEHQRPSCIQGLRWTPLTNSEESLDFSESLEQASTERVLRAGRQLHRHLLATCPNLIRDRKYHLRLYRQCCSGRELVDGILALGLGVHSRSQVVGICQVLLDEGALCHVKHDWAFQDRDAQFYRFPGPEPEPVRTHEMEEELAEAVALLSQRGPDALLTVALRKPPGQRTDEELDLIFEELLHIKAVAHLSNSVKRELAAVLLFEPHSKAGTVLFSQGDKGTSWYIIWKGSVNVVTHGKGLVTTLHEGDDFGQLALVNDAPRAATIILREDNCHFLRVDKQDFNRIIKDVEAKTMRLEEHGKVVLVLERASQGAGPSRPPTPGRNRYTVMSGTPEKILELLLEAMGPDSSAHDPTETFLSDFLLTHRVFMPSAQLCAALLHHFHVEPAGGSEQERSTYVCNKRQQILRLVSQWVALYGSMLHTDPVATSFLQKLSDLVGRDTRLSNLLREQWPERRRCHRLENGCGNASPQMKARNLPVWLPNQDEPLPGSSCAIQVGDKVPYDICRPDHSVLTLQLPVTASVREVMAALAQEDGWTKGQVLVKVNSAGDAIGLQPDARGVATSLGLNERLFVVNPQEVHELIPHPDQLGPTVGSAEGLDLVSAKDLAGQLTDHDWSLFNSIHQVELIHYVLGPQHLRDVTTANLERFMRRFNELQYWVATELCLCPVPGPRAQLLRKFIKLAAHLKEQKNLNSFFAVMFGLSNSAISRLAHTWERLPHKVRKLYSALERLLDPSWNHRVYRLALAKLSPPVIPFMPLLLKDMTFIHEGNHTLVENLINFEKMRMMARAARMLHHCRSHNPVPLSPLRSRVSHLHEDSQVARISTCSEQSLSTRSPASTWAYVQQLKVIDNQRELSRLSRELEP
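Read-out is the fluorescence drop as BODIPY-GDP leaves Rap1B (480 nm excitation, 540 nm emission), recorded every 5 minutes over 30 minutes. Reactions held 100 nM EPAC1, 250 nM Rap1B–BODIPY-GDP and 50 uM GDP, with 6.5 mM cAMP setting full activation.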
EPAC1 antagonist = blocks human EPAC1 exchange factor. EPAC1 GEF assay, Rap1b-BODIPY-GDP exchange fluorescence. Potency, µM (top dose mostly 115 µM), most hits filed as inhibitors. 360,000 tested, 0.14% active. AID 720709; note: nearly all actives have a fitted effect of over 50% in size
Large screens that a line does not name were inactive. Calls come from the whole dose curve; as a rule, active = well fitted curve in the direction sought with a large enough effect; inconclusive = small, poorly fitted or top-dose-only effect, or another doubt; inactive = no such curve, though single readings can be large; an effect the other way counts as inactive or inconclusive.

Cc1ccccc1Nc1nc(N)nc(COC(=O)c2ccco2)n1	BRCA1 expr act 3.98µM
Cc1ccc(/C=C2\CCC(C3CCCC3)C2=O)cc1 (configuration not stated)	BRCA1 expr act 13µM
O=C(NC1CCCC1)c1cccc2c1C(=O)c1ccc(N3CCCCC3)cc1S2(=O)=O	EPAC2 agonist 56.2µM, EPAC1 ag inconclusive
COC(=O)CNC(=O)C1CCN(C(=O)OCc2ccccc2)CC1	none
COc1ccc(C2=CC(=O)CC(C)(C)C2)cc1	none
CSC1=NSC2=NC(=O)/C(=C\c3coc4ccccc4c3=O)C(=N)N12	RGS4 inhibitor inconclusive, EPAC2 agonist inconclusive, EPAC1 ag 63.1µM
COc1ccc(NC(=O)Nc2ccc3c(c2)CCC3)cc1	BRCA1 expr act 2.5µM
COc1ccc(NC(=O)Nc2ccc3oc(C)nc3c2)cc1	BRCA1 expr act 2.8µM
CCC(=O)N(Cc1ccc(S(N)(=O)=O)cc1)C1CC(=O)N(c2ccccc2)C1=O (configuration not stated)	none
CCc1nnc(NC(=O)CSc2nnc(C)n2Cc2ccccc2)s1	none
COc1ccc(C(O)c2nc(-c3cnc4ccccc4c3)cs2)cc1 (configuration not stated)	none (no result: RGS4 inhibitor)
Cc1ccc(C(=O)CSc2nsc(C)c2C#N)cc1	BRCA1 expr act 6.31µM, RGS4 inhibitor inconclusive
Oc1ccccc1-c1nnc(COc2ccccc2)o1	none
CN(C)c1ccc(Nc2ccc([N+](=O)[O-])cn2)cc1	BRCA1 expr act 3.16µM
CCCSc1nc2c(c(=O)n1-c1ccc(OCC)cc1)SCC2	none
CCCc1cc(C(=O)N/N=C/c2cccn2C)cs1	BRCA1 expr act 7.94µM
CN(C(=O)c1ccco1)c1nc(-c2ccc(F)cc2)cs1	BRCA1 expr act 4.5µM
O=c1c(/C=C(\O)c2ccccc2)nc2ccccc2n1-c1ccccc1	EPAC2 agonist 100µM, EPAC1 ag 100µM
O=C1NCCN/C1=C\C(=O)c1cccc(Br)c1	BRCA1 expr act 11.2µM
CC1(C(=O)NS(=O)(=O)c2ccc(F)cc2F)CCN1C(=O)c1ccco1 (configuration not stated)	none (no result: RGS4 inhibitor)
CCN(CC)C(=O)c1sc(NC(=O)c2ccc3c(c2)OCO3)c(C(N)=O)c1C	BRCA1 expr act 11.2µM
Cc1cc(C)nc(NC(=O)Nc2ccc(F)cc2F)n1	BRCA1 expr act 4µM
COc1ccc(C(=O)O/N=C(/c2cccs2)C(C)(C)C)cc1	none
COc1cccc(-n2c(C)nc3c(cnn3-c3ccc(C)cc3)c2=O)c1	none
COc1ccc(/C=C/C(=O)NC(=S)Nc2ccccc2)cc1OC	none
CC(C)CSC1=NSC2=NC(=O)/C(=C\c3coc4ccccc4c3=O)C(=N)N12	RGS4 inhibitor inconclusive, EPAC2 agonist inconclusive
C=CCN1C(=O)/C(=C\C=C2\N(C)c3ccccc3C2(C)C)SC1=S	none
CCC(=O)Nc1ccc(C(=O)Nc2cccc(C)n2)cc1	BRCA1 expr act 2.5µM
O=C(NCc1ccccc1C(F)(F)F)c1cccc2c1C(=O)c1ccc(N3CCCCC3)cc1S2(=O)=O	EPAC2 agonist 100µM
COCCN1C(=O)/C(=C/c2ccc(N3CCCC3)cc2)SC1=S	EPAC2 agonist 20µM, EPAC1 ag inconclusive
CN(C)Cc1c(O)ccc2cc(-c3nc4ccccc4n3C)c(=O)oc12	BRCA1 expr act 13µM
CCOC(=O)c1cccc(NC(=O)Nc2cc(OC)ccc2OC)c1	none
CC(/C=N/NC(=O)c1cccnc1)=C\c1ccccc1	BRCA1 expr act 3.2µM, EPAC1 antagonist inconclusive
CCc1csc(CCNC(=O)C2CCC(=O)N(Cc3ccccc3F)C2)n1 (configuration not stated)	none
O=S(=O)(c1ccccc1)n1ccc(-c2cnc(-c3ccccc3)s2)n1	BRCA1 expr act 7.94µM
c1ccc(-c2onc(-c3ccco3)c2-c2ccc3c(c2)OCO3)cc1	EPAC2 antag inconclusive
COc1ccc(CCC(=O)N2CCN(C3CCCCC3)CC2)cc1	none

Screening results: PubChem BioAssay, National Center for Advancing Translational Sciences (NCATS)
